From PubChem BioAssay (NCI) come the findings set out here.

The structures appear in SMILES notation. This is part of a sample that, as a whole, favours compounds with a hit. Of some 83,000 tested, about 20% had one in any assay.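 Method: cells in 96-well plates; compound added at one concentration; 48 h incubation; percent growth measured; values under 10 scored active.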 Unmarked numbers belong to inactive results. Calls of active or inactive are those of the source.

Test systems include SR leukemia; OVCAR-8 ovarian; OVCAR-5 ovarian; OVCAR-4 ovarian; SK-OV-3 ovarian; IGROV1 ovarian; OVCAR-3 ovarian; HS 578T breast; NCI/ADR-RES ovarian; RPMI-8226 leukemia.
What all share (test): NCI-60 one-dose screen, 48 h (100 = growth as untreated, 0 = no growth, -100 = all killed)
Holding throughout (details): 10 µM

For the compound `O=S(=O)(Cc1ccccc1)c1ccccc1`, the growth was 99.9% with SR leukemia; 102% with OVCAR-8 ovarian; 106% in the assay on OVCAR-5 ovarian; 98.1% in the assay with OVCAR-4 ovarian; 113% in the assay with SK-OV-3 ovarian; 114% with IGROV1 ovarian. Besides, the growth in the assay on OVCAR-3 ovarian is 107%; in the assay on HS 578T breast it was 133%; with NCI/ADR-RES ovarian, 117%.
For `O=C1C=C(O)C(=O)C=C1O`, the growth in the assay on SR leukemia was 98.2%; in the assay on OVCAR-8 ovarian, 103%; with OVCAR-5 ovarian, 108%; in the assay on OVCAR-4 ovarian, 118%; in the assay with SK-OV-3 ovarian, 87.9%; in the assay on IGROV1 ovarian, 111%. Further, the figures for the growth in the assay on OVCAR-3 ovarian and in the assay with NCI/ADR-RES ovarian were 107% and 101%, respectively.
As to `NCCCN`, the growth with SR leukemia was 101%; with OVCAR-8 ovarian it was 104%; with OVCAR-5 ovarian it was 107%; in the assay on OVCAR-4 ovarian, 90%; in the assay with SK-OV-3 ovarian it was 105%; in the assay with IGROV1 ovarian, 113%. The growth in the assay on OVCAR-3 ovarian is 111%; with HS 578T breast it was 104%; in the assay with NCI/ADR-RES ovarian, 112%.
Turning to `COc1ccc(C)cc1OC`, the growth in the assay on SR leukemia was 99%; with OVCAR-8 ovarian, 102%; in the assay with OVCAR-5 ovarian it was 114%; with OVCAR-4 ovarian, 104%; with SK-OV-3 ovarian it was 108%; in the assay on IGROV1 ovarian, 99.8%. Besides, the values for the growth in the assay on OVCAR-3 ovarian, with HS 578T breast and with NCI/ADR-RES ovarian were 102%, 114% and 101%, respectively.
In the case of `O=C(O)CCC(NC(=O)OCc1ccccc1)C(=O)O` (stereo unspecified), the growth is 97.5% in the assay with SR leukemia; 107% with RPMI-8226 leukemia; 105% with OVCAR-5 ovarian; 106% with OVCAR-4 ovarian; 82.4% with SK-OV-3 ovarian; 103% in the assay with OVCAR-3 ovarian. Also, the growth in the assay on HS 578T breast and in the assay with NCI/ADR-RES ovarian was 107% throughout.
Regarding `CC(=O)OCCO`, the growth is 107% in the assay with SR leukemia; 101% with OVCAR-8 ovarian; 102% in the assay with OVCAR-5 ovarian; 100% in the assay with OVCAR-4 ovarian; 113% in the assay on SK-OV-3 ovarian; 113% in the assay on IGROV1 ovarian. For the same compound, the figures for the growth in the assay with OVCAR-3 ovarian, with HS 578T breast and in the assay on NCI/ADR-RES ovarian were 110%, 115% and 110%, respectively.
Take `O=C(O)CCCC(=O)O`: the growth in the assay on SR leukemia is 94.7%; in the assay with OVCAR-8 ovarian, 99.4%; in the assay on OVCAR-5 ovarian it was 104%; in the assay on OVCAR-4 ovarian, 84.3%; in the assay on SK-OV-3 ovarian, 104%; in the assay on IGROV1 ovarian it was 104%. Further, the values for the growth in the assay with OVCAR-3 ovarian, with HS 578T breast and in the assay with NCI/ADR-RES ovarian were 102%, 110% and 103%, respectively.
Turning to `c1ccc(/C(=N\N=C(/c2ccccc2)c2cccs2)c2cccs2)cc1`, the growth in the assay with SR leukemia was 87.3%; in the assay on OVCAR-8 ovarian, 95%; in the assay on OVCAR-5 ovarian, 98.5%; in the assay with OVCAR-4 ovarian it was 97.1%; with SK-OV-3 ovarian it was 105%; in the assay with IGROV1 ovarian, 105%. In addition, the growth in the assay on OVCAR-3 ovarian is 99.7%; in the assay with HS 578T breast, 105%; in the assay with NCI/ADR-RES ovarian it was 102%.
For the compound `O=C1OC(=O)C2C1C1(Cl)C(Cl)=C(Cl)C2(Cl)C2C(=O)OC(=O)C21` (stereo unspecified), the growth in the assay on RPMI-8226 leukemia was 96.4%; with OVCAR-8 ovarian it was 100%; in the assay with OVCAR-5 ovarian it was 106%; with OVCAR-4 ovarian, 101%; in the assay with SK-OV-3 ovarian, 102%; in the assay on IGROV1 ovarian, 109%. The growth with OVCAR-3 ovarian is 112%; in the assay on HS 578T breast, 113%; in the assay on NCI/ADR-RES ovarian it was 108%.
For the compound `N#CC(=Nc1cccc(F)c1)C1=C(O)c2ccccc2C1=O`, the growth is 82% in the assay with RPMI-8226 leukemia; 85.4% in the assay with OVCAR-8 ovarian; 103% in the assay with OVCAR-5 ovarian; 88.9% in the assay with OVCAR-4 ovarian; 98.7% in the assay with SK-OV-3 ovarian; 100% in the assay with IGROV1 ovarian. Also, the figures for the growth with OVCAR-3 ovarian, in the assay on HS 578T breast and in the assay on NCI/ADR-RES ovarian were 92.7%, 99.7% and 89.1%, respectively.
For the compound `O=C(Cc1ccc(OCc2ccccc2)cc1)NCc1ccc2c(c1)OCO2`, the growth with RPMI-8226 leukemia is 67.7%; in the assay with OVCAR-8 ovarian, 91.1%; with OVCAR-5 ovarian it was 110%; with OVCAR-4 ovarian, 107%; in the assay with SK-OV-3 ovarian, 82.4%; in the assay with IGROV1 ovarian, 60.4%. Besides, the growth in the assay on OVCAR-3 ovarian is 58.9%; with HS 578T breast, 69.8%; in the assay on NCI/ADR-RES ovarian it was 47.8%.
Regarding `Cc1ccc(/C=C2\SC(=S)N(c3ccc(F)cc3)C2=O)o1`, the growth was 86.4% with RPMI-8226 leukemia; 0% (active) in the assay on OVCAR-8 ovarian; 102% with OVCAR-5 ovarian; 13.6% in the assay with OVCAR-4 ovarian; 92.2% in the assay with SK-OV-3 ovarian; 90.7% in the assay on IGROV1 ovarian. Further, the growth in the assay with OVCAR-3 ovarian was 79.1%; with HS 578T breast it was 52.2%; with NCI/ADR-RES ovarian, 73%.
As for `CCCC[P+](c1ccccc1)(c1ccccc1)c1ccccc1`, the growth with SR leukemia was 41.2%; in the assay on OVCAR-8 ovarian it was 43.4%; in the assay with OVCAR-5 ovarian it was 62.6%; in the assay on SK-OV-3 ovarian, 87.2%; with IGROV1 ovarian, 49.1%; in the assay on OVCAR-3 ovarian it was 43.5%. The figures for the growth in the assay with HS 578T breast and with NCI/ADR-RES ovarian were 80.2% and 106%, respectively.
In the case of `CCOC(=O)c1cc(/C=C/c2ccc(Cl)cc2Cl)on1`, the growth is 2.84% (active) with RPMI-8226 leukemia; 24.1% in the assay on OVCAR-8 ovarian; 58.8% with OVCAR-5 ovarian; 76% in the assay with OVCAR-4 ovarian; 104% with SK-OV-3 ovarian; 82.2% with IGROV1 ovarian. For the same compound, the results for the growth with OVCAR-3 ovarian, in the assay on HS 578T breast and in the assay with NCI/ADR-RES ovarian were 24.4%, 71.8% and -34.9% (active), respectively.
For `COC(=O)c1ccccc1Br`, the growth is 104% with RPMI-8226 leukemia; 105% with OVCAR-8 ovarian; 82.2% in the assay on OVCAR-5 ovarian; 103% with OVCAR-4 ovarian; 107% in the assay with SK-OV-3 ovarian; 108% in the assay on IGROV1 ovarian. The growth was 106% with OVCAR-3 ovarian, 113% in the assay on HS 578T breast and 100% with NCI/ADR-RES ovarian.
In the case of `OC1OC(COC(c2ccccc2)(c2ccccc2)c2ccccc2)C(O)C(O)C1O` (stereo unspecified), the growth in the assay with RPMI-8226 leukemia was 95.9%; in the assay on OVCAR-8 ovarian, 93.7%; in the assay on OVCAR-5 ovarian, 95.9%; in the assay on OVCAR-4 ovarian, 84.1%; in the assay on SK-OV-3 ovarian it was 99.9%; in the assay on IGROV1 ovarian it was 95.3%. For the same compound, the figures for the growth with OVCAR-3 ovarian, in the assay on HS 578T breast and with NCI/ADR-RES ovarian were 104%, 105% and 104%, respectively.
